Drawing on the OligoGym collection, this text covers sensor-assay potency score (higher = more potent) for 40 sequences.
Further: reference of the scale not given here.

The target of one assay is C8B. The assay is described as follows: pooled miR-30 sensor sort-seq; sequence = guide strand. Particulars: shRNA.
Sequence TAGTATGAGAGAATCGTTTGGT registered a sensor-assay potency score (higher = more potent) of 0.49.

TTTGCCTACAGACACACCCAGA came in with a sensor-assay potency score (higher = more potent) of -0.947.

The sequence TTGTTGACTGCATTTGACCCAA yielded a sensor-assay potency score (higher = more potent) of -0.397.

As for TAACACAGTCTTCGACTTCCTT, the sensor-assay potency score (higher = more potent) is -0.392.

As for TAGGGCTTCCTAAACCTCGTGT, the sensor-assay potency score (higher = more potent) worked out at 0.733.

TTAACTTTGATGATGGCTGGGT returned a sensor-assay potency score (higher = more potent) of 0.335.

On to TAAAACCAAAACTGAAACCAGA, for which the sensor-assay potency score (higher = more potent) is -0.722.

In turn, TTTAGTATGAGAGAATCGTTTG displayed a sensor-assay potency score (higher = more potent) of -0.791.

In turn, TAGCTTTCCACATTGTAGGGCT returned a sensor-assay potency score (higher = more potent) of 0.376.

Sequence TATTTTAAAACCAAAACTGAAA showed a sensor-assay potency score (higher = more potent) of -1.26.

TTTTAGTATGAGAGAATCGTTT showed a sensor-assay potency score (higher = more potent) of -0.743.

Turning to AACACAGTCTTCGACTTCCTTG, the sensor-assay potency score (higher = more potent) is -0.726.

For the sequence TAATATAGTGTTTGCCTCGATC, the sensor-assay potency score (higher = more potent) is -0.751.

Consider TTACACACCTTCCTGTCTGTGC, for which the sensor-assay potency score (higher = more potent) turned out to be 0.539.

In turn, TAACTCTCTGAAGGAACTCGTA came in with a sensor-assay potency score (higher = more potent) of -1.02.

With TAAGAGTATAATCTCCTCTCTC, the sensor-assay potency score (higher = more potent) worked out at 0.0444.

As for TTTATTTTAAACAGCTTGCATG, the sensor-assay potency score (higher = more potent) is -0.469.

The sequence TTGTCAGAGAAGTTGCACGGTT displayed a sensor-assay potency score (higher = more potent) of -0.544.

In turn, TTGACTTCCGCATGGTCTGTTG displayed a sensor-assay potency score (higher = more potent) of -0.312.

Regarding TTTGTCTTGTCTTACGTCTTCC, the sensor-assay potency score (higher = more potent) is -0.213.

Another assay concerns the target C8orf37. The description is as above. Particulars: shRNA.
For TTGATGAGGTAAGATCAGCTAT, the sensor-assay potency score (higher = more potent) was -0.469.

The sequence TTCTTCTTTATCAACTTTGCTT returned a sensor-assay potency score (higher = more potent) of -0.238.

As to TAAGACTGTCAAGATCATCTTC, the sensor-assay potency score (higher = more potent) came to 0.587.

Regarding ATATTGTGCATAACATTGCTTT, the sensor-assay potency score (higher = more potent) is -0.312.

Sequence TTGCTTTGAGTTGATGAGGTAA gave a sensor-assay potency score (higher = more potent) of -0.541.

TTTAACTGCTACAAGTTGGGGA: the sensor-assay potency score (higher = more potent) was determined as 0.583.

For the sequence TTAAATGTTTCTGTTGATCTGA, the sensor-assay potency score (higher = more potent) worked out at 0.482.

For the sequence TTAATTTGTGAAATTCTGGCAT, the sensor-assay potency score (higher = more potent) came out at 0.766.

The sequence TAATTTGTGAAATTCTGGCATG displayed a sensor-assay potency score (higher = more potent) of -0.39.

TACATGATCTTCCTTAGTCCAT gave a sensor-assay potency score (higher = more potent) of -0.774.

TTATAATACATGATCTTCCTTA returned a sensor-assay potency score (higher = more potent) of 0.582.

TCTTCTTTATCAACTTTGCTTT: the sensor-assay potency score (higher = more potent) is -0.627.

The target in another assay is C8orf86. The assay is described as above. Particulars: shRNA.
ATTGCTTCTAATCAACTCCTCA yielded a sensor-assay potency score (higher = more potent) of 0.067.

As for TTTCCTTCCCTTCTGTCCCAAA, the sensor-assay potency score (higher = more potent) is -1.07.

Regarding TCTTTGTCTCTCTGTTCGCTGC, the sensor-assay potency score (higher = more potent) was -0.625.

In turn, TTGAAGAAACCACAGATGCGAG yielded a sensor-assay potency score (higher = more potent) of -0.899.

As for TTTGAAGAAACCACAGATGCGA, the sensor-assay potency score (higher = more potent) turned out to be 0.17.

TTGCTTCTAATCAACTCCTCAG showed a sensor-assay potency score (higher = more potent) of -0.327.

TTCTAATCAACTCCTCAGCTGG displayed a sensor-assay potency score (higher = more potent) of -0.81.

TAATCAACTCCTCAGCTGGGAG had a sensor-assay potency score (higher = more potent) of -1.02.
